From PubChem
Rows were chosen to be rich in hits. Some 0.46% of all compounds tested hit in one or more screens of this group.
Chronic BCR inh = qHTS Assay to Find Inhibitors of Chronic Active B-Cell Receptor Signaling; AID 493014, 2011; ABC-DLBCL IkBa-CBG/CBR reporter, luminescence ratio, 4 h; Potency, µM (series often up to 46.1 µM), for inactives: at the top dose activity change, negative = inhibition, hits mostly inhibitors; hit rate 0.05% among 340,000; active = well fitted inhibition curve with a large enough effect in the signal ratio, with a control signal flat, not every such curve was filed as active; inconclusive = small, poorly fitted or top-dose-only effect, or effect the other way, or a change in a side signal; the % refers to the signal ratio;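 also: potency is read from the fitted curve at half-maximal effect; plate controls were basal doxycycline-induced cells for no effect and cells given 10 µM MG132 for full effect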
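Doxycycline induced both beetle luciferases in TMD8 lymphoma cells; IKK-driven degradation limits the IkappaBalpha-fused green signal, while red luminescence normalises for cell number and nonspecific effects. Compounds tested up to 46 uM, 4 hrs.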
PINK1 expr mod = A Quantitative High throughput Screen to Identify Chemical Modulators of PINK1 Expression; PINK1 immunofluorescence, high-content cytometry, 24 h; Potency, µM (top dose mostly 76.6 µM), inactives show at the highest dose activation (PINK1 increase), actives largely listed as activators; hit rate 0.2% among 410,000; active = well fitted activation curve with a large enough effect; inconclusive = small, poorly fitted or top-dose-only effect; cell line not stated here; also: potency is read from the fitted curve at half-maximal effect; % of control where 0% means no effect; nearly all actives have a fitted effect of over 65% in size
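Compound titrations (5 concentrations, 24 h) on a stable cell line; DMSO and CCCP controls. Endpoint: fixed-cell PINK1 immunofluorescence with mitochondrial, cell and nuclear markers, scanned by microplate cytometer.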
B2AR arrestin = qHTS assay of beta-arrestin-biased ligands of beta2-adrenergic receptor; Beta-2 adrenergic receptor (Homo sapiens), P07550; beta-arrestin recruitment to beta2AR, cell-based reporter; Potency, µM (top dose mostly 46.1 µM), for the others: at the top dose activation, actives largely listed as activators; hit rate 0.02% among 330,000;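 also: potency is read from the fitted curve at half-maximal effect; 0% = DMSO controls and full agonism = EC100 isoproterenol or metaproterenol; nearly all actives have a fitted effect of over 65% in size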
Pin1 inh = qHTS Assay to Find Inhibitors of Pin1; Peptidyl-prolyl cis-trans isomerase NIMA-interacting 1 (Homo sapiens), Q13526; Pin1 FP peptide displacement, HiFluor488, 10 min; Potency, µM (top dose mostly 115 µM), without a hit: top-dose activity, negative = inhibition, usual class: inhibitors; hit rate 0.009% among 390,000; active = well fitted inhibition curve with a large enough effect in the polarisation, with a control signal flat, not every such curve was filed as active; inconclusive = small, poorly fitted or top-dose-only effect, or effect the other way, or a change in a side signal; inactive = no such curve, though single readings can be large or run the other way; the % refers to the polarisation; also: potency is read from the fitted curve at half-maximal effect; % is scaled to controls: 0 for no effect and ±100 for the full control effect
Target sequence (Q13526 whole entry, looked up): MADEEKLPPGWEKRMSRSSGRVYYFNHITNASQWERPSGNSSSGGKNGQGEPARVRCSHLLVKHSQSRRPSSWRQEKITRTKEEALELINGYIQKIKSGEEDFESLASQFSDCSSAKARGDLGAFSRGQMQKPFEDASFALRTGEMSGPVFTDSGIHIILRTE
PKM2 act = qHTS Assay for Activators of Human Muscle isoform 2 Pyruvate Kinase | Pyruvate kinase PKM (Homo sapiens), P14618 | purified PKM2, Kinase-Glo ATP luminescence, activation; response scale: 0% is enzyme alone, no compound | Potency, µM (doses to about 57.5 µM), without a hit: at the top dose activation, actives largely listed as activators | hit rate 0.34% among 260,000; also: potency is read from the fitted curve at half-maximal effect; % is scaled to controls: 0 for no effect and ±100 for the full control effect; nearly all actives have a fitted effect of over 55% in size
Target sequence (P14618 whole entry, looked up, canonical isoform): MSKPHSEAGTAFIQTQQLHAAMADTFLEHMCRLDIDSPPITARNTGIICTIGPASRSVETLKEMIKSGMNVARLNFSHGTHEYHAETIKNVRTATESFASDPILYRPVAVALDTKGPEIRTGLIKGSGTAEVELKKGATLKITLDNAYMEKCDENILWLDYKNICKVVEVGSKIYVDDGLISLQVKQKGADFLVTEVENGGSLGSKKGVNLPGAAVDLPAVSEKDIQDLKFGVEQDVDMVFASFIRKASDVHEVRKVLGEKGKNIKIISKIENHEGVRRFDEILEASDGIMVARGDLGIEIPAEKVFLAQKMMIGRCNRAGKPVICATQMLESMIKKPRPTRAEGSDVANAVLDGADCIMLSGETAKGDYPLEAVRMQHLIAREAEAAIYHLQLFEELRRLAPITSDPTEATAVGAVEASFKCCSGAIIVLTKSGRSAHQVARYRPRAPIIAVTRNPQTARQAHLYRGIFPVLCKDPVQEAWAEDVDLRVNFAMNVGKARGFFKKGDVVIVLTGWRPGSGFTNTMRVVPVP
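Purified hPK-M2 (>95%) run at intermediate activity with 0.1 mM ADP and 0.5 mM PEP in 50 mM imidazole pH 7.2, KCl, MgCl2; 1 h room temperature. ATP formed read by Kinase-Glo luminescence; normalized to uninhibited and no-enzyme controls.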
miR-21 reporter = qHTS Assay for Modulators of miRNAs and/orActivators of miR-21; HeLa miR-21 FLuc reporter, luciferase, 48 h; Potency, µM (titrated, usually from 38.3 µM), for inactives: at the top dose activity change, positive = activation, usual class: activators; 340,000 tested, under 10 active;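 also: % of control where 0% means no effect; miR-21 action dims this reporter so a rising signal means less miR-21 action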
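HeLa cells endogenously expressing miR-21, stably carrying CMV-driven firefly luciferase with a downstream miR-21 binding site, 2000 cells/well. Titrations up to approximately 40 uM, 48 hours; luciferase luminescence read.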
Numbers without * were called inactive; ? = inconclusive; / = no result shown; [ ] = dose if it differs, or a comment. Unless noted, calls follow the shape of the dose curve; as a rule, active = well fitted curve in the direction sought with a large enough effect; inconclusive = small, poorly fitted or top-dose-only effect, or another doubt; inactive = no such curve, though single readings can be large; an effect the other way counts as inactive or inconclusive.

SMILES | Chronic BCR inh | PINK1 expr mod | B2AR arrestin | Pin1 inh | PKM2 act | miR-21 reporter
CCCC[n+]1c2ccccc2cc2ccccc21 | ? | -0.6% | -0.1% | -6.5% | / | 25.3%
Cn1c(=O)c(C#N)c(-c2ccc(F)cc2)c2cc(C(=O)c3cc(Cl)cc(Cl)c3O)cnc21 | ? | 25.1µM* | 0.5% | ? | 2.6% | 0.7%
c1ccc(-c2nnc(Cn3c4ccccc4c4nc5ccccc5nc43)o2)cc1 | / | 7.4% | / | -6.9% | / | /
CC(C)(C)Cc1c(-c2ccc(F)cc2)nc2ccc(Br)cn12 | / | 35.5µM* | / | / | / | /
OCCCNCc1cc2ccc(F)cc2nc1N1CCN(c2cccc(Cl)c2)CC1 | / | 1.6% | / | / | / | /
N#C/C(=C\c1ccc(C(=O)O)cc1)c1nc2sc3c(c2c(=O)[nH]1)CCCC3 | ? | 31.6µM* | -0.2% | ? | 20.3% | -5.4%
COc1ccc2ncnc(NCC3CCCO3)c2c1-c1ccc2c(c1)OCO2 (configuration not stated) | / | / | / | -21.1% | / | /
CC(C)(C)Cc1c(-c2ccc(C#N)cc2)nc2c(Cl)cc(C(F)(F)F)cn12 | / | 35.5µM* | / | / | / | /
COc1ccccc1CN(Cc1cc2cc3c(cc2[nH]c1=O)OCCO3)Cc1nnnn1Cc1ccco1 | ? | 1.4%[38.3 µM] | -1.0% | / | 20µM* | -16.8%
Cc1cc(/C=N/NC(=O)c2ccncc2)c(C)n1-c1ccccc1 | -4.5% | 1.1% | 0.3% | -0.7% | -4.2% | -49.2%
O=[S+]([O-])(c1ccc2ncsc2c1)N1CCN([S+](=O)([O-])c2c(F)cccc2F)CC1 | / | / | / | 1.4% | / | /
Cc1ccc2nc(SCC(=O)c3ccc4c(c3)NC(=O)CO4)[nH]c2c1 | -18.2% | 11.0% | 0.6% | 30.6% | -4.9% | -6.3%
O=C(NCc1cccs1)C1CCN(S(=O)(=O)c2ccc(Br)s2)CC1 | 12.2% | 0.2% | -0.2% | -3.5% | 26.8% | -4.5%
COc1ccc(CN2CCC3(CC2)c2ccccc2[C@@H](NC(=O)c2ccsc2)[C@@H]3OC)cc1O | / | 0.3% | / | / | / | /
CC(C)c1ccc(CN2CCC3(CCC(CNC(=O)c4ccn(C)n4)O3)CC2)cc1 (configuration not stated) | / | -0.4% | / | / | / | /
COc1ccc(C(=O)/C(C#N)=N/Nc2cccc([N+](=O)[O-])c2)cc1 | ? | 14.1µM* | -0.2% | -0.2% | -32.0% | 19.9%
C[n+]1c2n(c3ccccc31)N=C(c1ccc(-c3ccccc3)cc1)CS2 | ? | 12.6µM* | 0.2% | 4.8% | 5.3% | ?
CC1C(=O)N2CCCc3cc(NC(=O)c4ccccc4Br)cc1c32 (configuration not stated) | 23.1µM* | 0.5% | -0.5% | -10.0% | / | /
Cc1ccc(/C=C/C2=Cc3c(sc(NC(=O)CSc4n[nH]c(N)n4)c3C#N)C(C)(C)C2)o1 | 4.8% | / | -1.2% | / | 4.47µM* | -9.7%
O=C(COc1ccc(S(=O)(=O)N2CCc3ccccc32)cc1Cl)NCc1ccccn1 | 4.2% | 2.6%[38.3 µM] | -0.2% | 16.7% | 15.8µM* | -0.3%
COC(=O)C1CCN(Cc2ccc3c(c2)CN(C(=O)c2cc4ccccc4n2C)CCO3)CC1 | / | -0.1% | / | / | / | /
CCN(CC)S(=O)(=O)c1ccc2c(c1)nc(SCc1nc3ccsc3c(=O)[nH]1)n2CC | ? | -1.1% | -0.1% | 0.2% | 12.6µM* | 5.0%
CCOC(=O)c1nc2sc3c(c2c(=O)[nH]1)CCCC3 | 2.8% | 0.0% | -0.2% | 4.2% | 3.8% | -6.2%
CCOC(=O)c1c(-c2cccs2)csc1NC(=O)CSc1ncn[nH]1 | 11.9% | -1.8%[38.3 µM] | -0.7% | 3.3% | 28.2µM* | 11.0%
COc1ccccc1Oc1nc2c(C)cccn2c(=O)c1/C=C(\C#N)c1nc2ccccc2[nH]1 | / | 25.1µM* | / | ? | / | 0.2%
SMILES | Chronic BCR inh | PINK1 expr mod | B2AR arrestin | Pin1 inh | PKM2 act | miR-21 reporter
NC(=O)C1CCN(c2nnc(-c3ccc4c(c3)OCCCO4)s2)CC1 | / | / | / | 3.4% | / | /
Cc1cc2nc(N3CCCN(Cc4cccn4-c4ncccn4)CC3)nc(C)c2cc1C | / | -0.6% | / | / | / | /
COc1cccc(NC(=O)CN(C)CC(=O)Nc2ccc(Cl)cc2[N+](=O)[O-])c1 | 1.1% | -0.2% | -0.1% | 2.0% | 3.16µM* | -0.3%
Cc1cc(C(=O)N/N=C/c2ccc(O)c(O)c2O)c(C)n1-c1ccccc1 | 7.1% | 0.5% | -0.1% | -1.1% | 28.2µM* | -21.4%
CCOc1ccccc1CN1CCCC(c2nc(C)ncc2-c2ccc(F)cc2)C1 (configuration not stated) | / | 0.5% | / | / | / | /
CCS(=O)(=O)N1CCC(C(=O)NCCc2ccc(OC)c(OC)c2)CC1 | 3.2% | 10µM* | -0.2% | 0.5% | -6.7% | 0.1%
COc1cccc(C2c3c(ncn(Cc4cccs4)c3=N)Oc3ccc4ccccc4c32)c1 (configuration not stated) | / | / | / | 27.3% | / | /
C=CCc1ccc(OCCOc2ccc(/C=N/n3cnnc3)cc2OCC)c(OC)c1 | 23.1µM* | 3.2% | 0.1% | -4.8% | -0.3% | -7.0%
C=CCNC(=S)N/N=C/c1cn(C)c2ccccc12 | 17.8µM* | 2.3% | ? | 1.0% | -2.3% | -2.0%
c1ccc(CSc2ncnc3c2cnn3Cc2ccccc2)cc1 | ? | 2.2% | -0.7% | 14.0% | 5.01µM* | -9.0%
Cc1cc(O)c(C=O)c2c1C(=O)Oc1c(CO)c(O)c3c(c1O2)C(O)OC3=O (configuration not stated) | 17.3% | 0.1% | -0.3% | 3.16µM* | -7.3% | -2.3%
FC(F)Sc1ccc(NC(=S)NCc2ccccc2)cc1 | -0.1% | 14.1µM* | 0.1% | 0.5% | -1.1% | 7.1%
c1nc(NCc2ccoc2)c2cc(-c3ccc4c(c3)OCO4)ccc2n1 | / | / | / | 12.8% | / | /
COC(=O)c1cc(C(=O)c2cccc(Cl)c2Cl)cn1C | 2.2% | -1.3% | 0.8% | -5.7% | 25.1µM* | -6.6%
Cc1ccc(C)c(NC(=S)c2ccccn2)c1 | ? | -0.3% | 11.2µM* | -7.0% | -8.8% | -35.5%
COc1ccc(NC(=O)CN(c2ccc([N+](=O)[O-])cc2)S(=O)(=O)c2ccccc2)cc1 | ? | ? | 10.8% | 0.3% | -13.7% | 18.7%
FC(F)Sc1ccc(NC(=S)NC(c2ccccc2)c2ccccc2)cc1 | ? | ? | -0.1% | -3.6% | -1.5% | ?
COC(=O)C1CCN(Cc2ccc3c(c2)CN(C(=O)c2cc4cc(F)ccc4[nH]2)CCO3)CC1 | / | -0.4% | / | / | / | /
Cc1cc(N/N=C/c2c(O)ccc3ccccc23)nc(-c2ccccc2O)n1 | ? | 44.7µM* | 0.0% | 24.7% | -2.9% | -7.9%
